Drawing on PubChem BioAssay, this text covers inhibition of viability and viability decrease (inhibition) for 40 compounds.

Activity calls are given as the source filed them.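 Rule for the calls, unless noted: active = compounds that lower viability of the colon cancer cells in the luminescence readout, with no numeric limit stated; inactive = the rest.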

One assay is described as follows: HCT116 colon cancer cell growth inhibition, primary screen, CellTiter-Glo luminescence, NPC library (AID 1117342;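 active = compounds that lower survival of HCT116 colon cancer cells in the luminescence readout, no numeric limit stated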). Conditions: at 20 µM (top of the series).
Take `COc1cc(N)c(Cl)cc1C(=O)NC1CCN(CCCOc2ccc(F)cc2)CC1OC` (stereo not given): the inhibition of viability is 53.9% (active).
Turning to `O=C(OOC(=O)c1ccccc1)c1ccccc1`, the inhibition of viability was 1.1% (inactive).
As to `C[C@@]12C(=O)OC(=O)[C@]1(C)C1CCC2O1`, the inhibition of viability was 73% (active).
Consider `CCOCC(O)COc1ccc(NC(=O)CC[S+](C)C)cc1` (stereo not given), for which the inhibition of viability is 0.1% (inactive).
Regarding `C[N+](C)(C)CCCCCCCCCC[N+](C)(C)C`, the inhibition of viability is 2.9% (inactive).
Consider `CC[C@@H](CO)NCCN[C@@H](CC)CO`, for which the inhibition of viability was -4.17% (inactive).
The same measure, in the same setting: for `Cc1ncc(CSSCc2cnc(C)c(O)c2CO)c(CO)c1O` the value was 14.3% (inactive).
In the case of `O=C(O)CN(CC(=O)O)Cc1cc2c(-c3ccccc3C(=O)O)c3cc(CN(CC(=O)O)CC(=O)O)c(=O)cc-3oc2cc1O`, the inhibition of viability is 22.3% (inactive).
On the same count and under the same terms, for `CC1=C(C/C=C(\C)CCC[C@H](C)CCC[C@H](C)CCCC(C)C)C(=O)c2ccccc2C1=O` the value was -10.9% (inactive).
On to `OCCc1ccccc1`, for which the inhibition of viability is -7.95% (inactive).
The same measure, in the same setting: for `O=C1c2ccccc2C(=O)C1c1ccc(Br)cc1` the value was 61.7% (active); for `CCOC(=O)c1ccc(O)cc1`, 4.1% (inactive).
Still for that read-out and setting: for `O=C(CCCl)NCc1ccccc1` the value was 5% (inactive); for `CC1(C)[C@@H]2CC[C@@]1(C)C(=O)C2`, 10.9% (inactive); for `Cc1cc(C(C#N)c2ccc(Cl)cc2)c(Cl)cc1NC(=O)c1cc(I)cc(I)c1O` (stereo not given), 125% (active).
Same read-out and setting: for `CC(C)CCCC(C)N` (stereo not given) the value was -7.6% (inactive); for `NCCNCCNCCN`, 4.7% (inactive).
Take `Nc1ncn([C@H]2C[C@H](O)[C@@H](CO)O2)c(=O)n1`: the inhibition of viability is 31.2% (inactive).
As for `CC(O)Cn1cnc2c1c(=O)n(C)c(=O)n2C` (stereo not given), the inhibition of viability was 8.77% (inactive).
Still for that read-out and setting: next, `CC(=O)NCc1c(I)c(NC(C)=O)c(I)c(C(=O)O)c1I`: -14.3% (inactive).
Take `O=S(=O)(O)CCCS(=O)(=O)O`: the inhibition of viability is -1.7% (inactive).
Turning to `CNCc1ccccc1`, the inhibition of viability is -14.3% (inactive).
On the same count and under the same terms, for `CCN(CC)CCOc1ccc2c(c1)C(=O)c1cc(OCCN(CC)CC)ccc1-2` the value was 52.8% (active).
Same read-out and setting: next, `CN(C)CCCOc1nn(Cc2ccccc2)c2ccccc12`: 46% (inactive).
Same read-out and setting: next, `CCCCCCCCCCOc1cc2c(=O)c(C(=O)OCC)c[nH]c2cc1OCC`: -5.6% (inactive); `NC(=O)c1cc[n+](CC2=C(C(=O)[O-])N3C(=O)[C@@H](NC(=O)Cc4cccs4)[C@H]3SC2)cc1`: -2.6% (inactive); `Cc1c(F)c(N2CCNC(C)C2)cc2c1c(=O)c(C(=O)O)cn2C1CC1` (stereo not given): 39.5% (inactive).
Regarding `Cc1cc2nc3ccc(=[N+](C)C)cc-3sc2cc1N`, the inhibition of viability is 82.7% (active).
`NC(=O)C1(N2CCCCC2)CCN(CCCC(=O)c2ccc(F)cc2)CC1`: the inhibition of viability is 15.3% (inactive).
Same read-out and setting: for `CC(=O)NC(Cc1ccccc1)C(=O)O` (stereo not given) the value was 3.2% (inactive); for `O=C(Nc1ccc(C(=O)O)c(O)c1)c1ccccc1`, -1.1% (inactive).
The same measure, in the same setting: for `CC(C)=CCC/C(C)=C/CO` the value was 1.77% (inactive).
On the same count and under the same terms, next, `CC1=C(/C=C/C(C)=C/C=C/C(C)=C/C(=O)Nc2ccc(O)cc2)C(C)(C)CCC1`: 90.4% (active); `O=C1OC2(c3ccc(O)cc3Oc3cc(O)ccc32)c2ccccc21`: 9.8% (inactive); `COc1cc(C(=O)NCCCCCC(=O)O)cc(OC)c1OC`: 6.2% (inactive).
As to `OC1C(O)C(O)C(O)C(O)C1O` (stereo not given), the inhibition of viability was 3.1% (inactive).
Take `Nc1nc(Cl)nc2c1ncn2[C@@H]1O[C@H](CO)[C@@H](O)[C@@H]1F`: the inhibition of viability was 80.9% (active).
On the same count and under the same terms, for `CC(O)(P(=O)(O)O)P(=O)(O)O` the value was 9.4% (inactive).
On the same count and under the same terms, for `CC(=O)OCC(=O)[C@@]1(O)CCC2C3CCC4=CC(=O)CC[C@]4(C)C3[C@@H](O)C[C@@]21C` (stereo not given in full) the value was -1.6% (inactive); for `NC(=O)CCCCC1CCSS1` (stereo not given), -10.3% (inactive).

A short description of a further assay: CellTiter-Glo luminescent readout of SW480 viability loss, NPC library primary (AID 1117343). The settings on record: CellTiter-Glo luminescence; at 20 µM (top of the series) unless noted.
`COc1cc(N)c(Cl)cc1C(=O)NC1CCN(CCCOc2ccc(F)cc2)CC1OC` (stereo not given): the viability decrease (inhibition) was 66.7% (active).
Same read-out and setting: for `O=C(OOC(=O)c1ccccc1)c1ccccc1` the value was 10% (inactive); for `C[C@@]12C(=O)OC(=O)[C@]1(C)C1CCC2O1`, 112% (active).
The same measure, in the same setting: for `CCOCC(O)COc1ccc(NC(=O)CC[S+](C)C)cc1` (stereo not given) the value was -6.5% (inactive).
Same read-out and setting: for `C[N+](C)(C)CCCCCCCCCC[N+](C)(C)C` the value was -8.7% (inactive); for `CC[C@@H](CO)NCCN[C@@H](CC)CO`, 11.7% (inactive); for `Cc1ncc(CSSCc2cnc(C)c(O)c2CO)c(CO)c1O`, 6.1% (inactive).
With `O=C(O)CN(CC(=O)O)Cc1cc2c(-c3ccccc3C(=O)O)c3cc(CN(CC(=O)O)CC(=O)O)c(=O)cc-3oc2cc1O`, the viability decrease (inhibition) was 25.8% (inactive).
Still for that read-out and setting: for `CC1=C(C/C=C(\C)CCC[C@H](C)CCC[C@H](C)CCCC(C)C)C(=O)c2ccccc2C1=O` the value was -45.3% (inactive).
Still for that read-out and setting: next, `OCCc1ccccc1`: 11.9% (inactive); `O=C1c2ccccc2C(=O)C1c1ccc(Br)cc1`: 67.2% (active).
Still for that read-out and setting: for `CCOC(=O)c1ccc(O)cc1` the value was 29.4% (inactive).
Consider `O=C(CCCl)NCc1ccccc1`, for which the viability decrease (inhibition) is 0.6% (inactive).
Take `CC1(C)[C@@H]2CC[C@@]1(C)C(=O)C2`: the viability decrease (inhibition) is 2.9% (inactive).
For `Cc1cc(C(C#N)c2ccc(Cl)cc2)c(Cl)cc1NC(=O)c1cc(I)cc(I)c1O` (stereo not given), the viability decrease (inhibition) is 163% (active).
For `CC(C)CCCC(C)N` (stereo not given), the viability decrease (inhibition) is -47.3% (active).
Take `NCCNCCNCCN`: the viability decrease (inhibition) is -40.9% (inactive).
On the same count and under the same terms, for `Nc1ncn([C@H]2C[C@H](O)[C@@H](CO)O2)c(=O)n1` the value was 53.8% (active).
The same measure, in the same setting: next, `CC(O)Cn1cnc2c1c(=O)n(C)c(=O)n2C` (stereo not given): 26.1% (inactive); `CC(=O)NCc1c(I)c(NC(C)=O)c(I)c(C(=O)O)c1I`: 27.5% (inactive).
Still for that read-out and setting: for `O=S(=O)(O)CCCS(=O)(=O)O` the value was -9.3% (inactive); for `CNCc1ccccc1`, -24.6% (inactive); for `CCN(CC)CCOc1ccc2c(c1)C(=O)c1cc(OCCN(CC)CC)ccc1-2`, 95.3% (active).
Regarding `CN(C)CCCOc1nn(Cc2ccccc2)c2ccccc12`, the viability decrease (inhibition) is 82.6% (active).
Regarding `CCCCCCCCCCOc1cc2c(=O)c(C(=O)OCC)c[nH]c2cc1OCC`, the viability decrease (inhibition) is -212% (inactive).
Same read-out and setting: for `NC(=O)c1cc[n+](CC2=C(C(=O)[O-])N3C(=O)[C@@H](NC(=O)Cc4cccs4)[C@H]3SC2)cc1` the value was 3.4% (inactive); for `Cc1c(F)c(N2CCNC(C)C2)cc2c1c(=O)c(C(=O)O)cn2C1CC1` (stereo not given), 0% (inactive).
On the same count and under the same terms, next, `Cc1cc2nc3ccc(=[N+](C)C)cc-3sc2cc1N`: 85% (active).
On to `NC(=O)C1(N2CCCCC2)CCN(CCCC(=O)c2ccc(F)cc2)CC1`, for which the viability decrease (inhibition) is 12.8% (inactive).
Still for that read-out and setting: for `CC(=O)NC(Cc1ccccc1)C(=O)O` (stereo not given) the value was 23.3% (inactive); for `O=C(Nc1ccc(C(=O)O)c(O)c1)c1ccccc1`, 74.5% (active).
Same read-out and setting: for `CC(C)=CCC/C(C)=C/CO` the value was -1.7% (inactive); for `CC1=C(/C=C/C(C)=C/C=C/C(C)=C/C(=O)Nc2ccc(O)cc2)C(C)(C)CCC1`, 118% (active); for `O=C1OC2(c3ccc(O)cc3Oc3cc(O)ccc32)c2ccccc21`, 16% (inactive).
On the same count and under the same terms, for `COc1cc(C(=O)NCCCCCC(=O)O)cc(OC)c1OC` the value was -6.6% (inactive); for `OC1C(O)C(O)C(O)C(O)C1O` (stereo not given), 4.8% (inactive).
Turning to `Nc1nc(Cl)nc2c1ncn2[C@@H]1O[C@H](CO)[C@@H](O)[C@@H]1F`, the viability decrease (inhibition) is 59.6% (active).
Take `CC(O)(P(=O)(O)O)P(=O)(O)O`: the viability decrease (inhibition) is 2.7% (inactive).
Still for that read-out and setting: next, `CC(=O)OCC(=O)[C@@]1(O)CCC2C3CCC4=CC(=O)CC[C@]4(C)C3[C@@H](O)C[C@@]21C` (stereo not given in full): -3% (inactive); `NC(=O)CCCCC1CCSS1` (stereo not given): -43.7% (inactive).
